Experimental data from PubChem BioAssay AID651965 (National Center for Advancing Translational Sciences (NCATS), 2013).
The campaign covered roughly 340,000 compounds. About 6,400 (1.9%) were called active. Entries that show only a call come without a potency. Not shown: some 4% with an inconclusive outcome. Calls follow the shape of the dose curve; as a rule, active = well fitted falling curve with a large enough effect; inconclusive = small, poorly fitted or top-dose-only effect; inactive = no such curve, though single readings can be large or run the other way. The sample as a whole holds a higher share of actives than the screen did.

molecular target: ATP-dependent Clp protease proteolytic subunit (Bacillus subtilis (strain 168)) (UniProt P80244); assay: qHTS Assay for Activators of ClpP; also: the source files actives as falling curves though it sought activators and does not explain the sign; nearly all actives have a fitted effect of over 65% in size; details: purified B. subtilis ClpP, FRET peptide cleavage, 20 min; series mostly up to 57.5 µM
Outline: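 ClpP 10 microg/mL final, pH 8 Tris/KCl buffer with BSA, glycerol, Tween-20; compound pinned in; FRET-FV substrate; RT 20 min; Ex320/Em430; ΔFRET vs ADEP 5.8 microM, DMSO, no enzyme.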
Potency is read from the fitted curve at half-maximal effect.

ATP-dependent Clp protease proteolytic subunit (Bacillus subtilis (strain 168)), sequence (P80244 whole entry, looked up): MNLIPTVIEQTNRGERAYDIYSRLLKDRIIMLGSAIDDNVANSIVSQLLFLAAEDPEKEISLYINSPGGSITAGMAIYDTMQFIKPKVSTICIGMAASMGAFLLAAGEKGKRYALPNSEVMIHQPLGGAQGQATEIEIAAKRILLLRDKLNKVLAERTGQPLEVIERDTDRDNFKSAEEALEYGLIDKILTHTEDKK

Compound	Potency
O=C(COc1ccc2c3c(c(=O)oc2c1)CCCC3)NCC(O)c1ccccc1 (stereo not given)	inactive
COc1ccccc1CNC(=O)c1ccc(NC(=O)N2CC(C)Sc3ccccc32)cc1 (stereo not given)	inactive
Cc1nn(-c2ccccc2)c(Cl)c1/C=C/C(=O)c1ccc(O)cc1	inactive
Cc1ccc(C)n1-c1nnc(N2CCC(C(=O)NCc3ccc(F)cc3)CC2)s1	inactive
CCOC(=O)C1=C(C)c2ccccc2OC1(C)C(=O)OCC (stereo not given)	inactive
O=C(CSC1=Nc2ccccc2C2=NC(c3ccccc3)C(=O)N12)NCC1CCCO1 (stereo not given)	17.8 µM (active)
Cc1nn(Cc2ccccc2)c(C)c1C(=O)NCCCN1CCCC1=O	inactive
Cc1ccc(S(=O)(=O)N[C@H]2CCC[C@@H]2O)cc1	inactive
CCOC(=O)C1(C)CCCN(C(=O)c2cccc(Cl)c2)C1 (stereo not given)	inactive
O=C(OC1CCOC1=O)c1ccc(-c2nc3ccccc3s2)s1 (stereo not given)	17.8 µM (active)
Cc1ccc(-c2cnc(NC(=O)CCC(=O)N(C)Cc3ccccc3)n2C)cc1	inactive
CCc1nc2ccc(C(=O)N(C)Cc3ccco3)cn2c1N(C)C(=O)Cc1ccccc1	inactive
CSc1ccc(CNC(=O)C2(C)CCCN2C)cc1 (stereo not given)	inactive
CSc1ccccc1-c1nnc(-c2ccc(Cl)cc2)o1	31.6 µM (active)
C[N+](C)(C)CCNC(=O)c1c[nH]c2ccccc12	inactive
COc1cccc(-c2ccc(C#N)c(SCC(=O)NCCc3ccc(Cl)cc3)n2)c1	35.5 µM (active)
COc1cc(/C=C/C(=O)O)cc(S(=O)(=O)Nc2ccccc2SC)c1OC	inactive
CCCCNC(=O)Cn1c(SCc2cccc(Cl)c2)nc2ccncc21	inactive
CN(C)c1ccc(/C=C/c2sc3ccccc3[n+]2CCCCBr)cc1	inactive
Clc1ccc(Cc2nnc(-c3cccs3)o2)cc1	inactive
CCOc1ccc(NC(=O)CSc2nnc3c(n2)[nH]c2ccc(S(=O)(=O)N4CCOCC4)cc23)cc1	inactive
CCCCCc1c(Cc2ccccc2)ncn1CCc1ccccc1OC	inactive
NC(=S)NN=Cc1ccc(OC(=O)COc2cc(Cl)c(Cl)cc2Cl)cn1	inactive
Cc1ccc(CN(Cc2cccnc2)C(=S)Nc2cccc(Cl)c2C)cc1	inactive
COc1ccc(OC)c(C(=O)c2ccc(Cl)cc2)c1	inactive
COCCn1nnnc1C(c1ccccc1Cl)N1CCN(c2ccccc2OC)CC1 (stereo not given)	inactive
O=C(NC1CC1)c1cccc(Br)c1	inactive
Cc1nn(-c2ncc(C(F)(F)F)cc2Cl)c(=O)n1-c1ccccc1	inactive

Compound	Potency
COCCCNC(=O)c1ccc(-c2c(C)noc2C)c2ccoc12	inactive
CCCNC(=O)C1(C)CCN1C(=O)C1(c2ccccc2)CC1 (stereo not given)	inactive
CCOc1ccc(C(=O)NC2CCN(S(=O)(=O)CC)CC2)cc1	inactive
COc1ccc(CC(=O)Nc2ccc(-c3nnc(-c4ccccc4)o3)cc2)cc1	7.08 µM (active)
CC(c1ccco1)N(C(=O)COc1ccccc1[N+](=O)[O-])c1ccccn1 (stereo not given)	15.8 µM (active)
CN1C(=O)c2ccc(C(=O)Nc3ccc(Br)cn3)cc2C1=O	inactive
Nc1nonc1C(=O)NCCc1ccccc1	inactive
CCOC(=O)[C@]12CCCC=C1N(CCC1=CCCCC1)C(=O)[C@H](CC(=O)NCCCCc1ccccc1)C2	inactive
NNc1nc2c(Cl)cccc2s1	inactive
O=C(CC(CC(=O)c1ccccc1)c1ccco1)c1ccccc1	inactive
CC(C)NC(=O)c1nn(-c2ccccc2F)nc1CO	inactive
O=C1O/C(=C\c2ccc(O)cc2)C(O)=C1c1ccc(O)cc1	inactive
Cc1cccc(C)c1Cn1c(C)c(C(=O)NCc2cccc(Cl)c2)sc1=O	inactive
COC(=O)Cc1c(-c2[nH]c3ccccc3c2CC(=O)OC)[nH]c2ccccc12	28.2 µM (active)
O=C(c1ccccc1)N1CCN(c2cc(-c3ccccc3)nc3cc(-c4cccc(Cl)c4)nn23)CC1	inactive
Cc1ccccc1OCC(=O)N(Cc1cccc(F)c1)C1CCS(=O)(=O)C1 (stereo not given)	inactive
CN(CCO)C(=O)c1nc[nH]c1C(=O)N(C)Cc1ccccc1	inactive
Cc1ccc(S(=O)(=O)N2CCC(=O)N([C@H](COCc3ccccc3)C(C)C)CC2)cc1	inactive
COC(=O)c1c(C)c(C)nc(N)c1C#N	8.91 µM (active)
CNc1cncc(-c2cccc(C(=O)N3CCOCC3)c2)n1	inactive
Fc1ccc(Nc2nc(SCc3ccccc3Cl)nc3ccccc23)cc1	31.6 µM (active)
CCN(CCCNC(=O)c1cc2cc3cc(OC)ccc3nc2s1)c1ccccc1	inactive
Cc1csc[n+]1CCC1CCCCC1	inactive
Nc1nc2c(ncn2[C@@H]2O[C@H](CNCc3ccc(OCCCN4CCOCC4)cc3)[C@@H](O)[C@H]2O)c(=O)[nH]1	inactive
Cc1cccc(C)c1NC(=O)C(c1cccc2ccccc12)n1c(=O)c(-c2ccco2)nc2ccccc21 (stereo not given)	inactive
COc1ccc(CCc2nc(-c3cccs3)no2)cc1	inactive
Nc1nc(N)c(N=O)c(N)n1	inactive
